Drawing on PubChem BioAssay AID602261 (Sanford-Burnham Center for Chemical Genomics, 2012), this text covers inhibition for 82 compounds.

Structures are written as SMILES. Screen size: about 360,000 compounds; about 2,400 (0.67%) were called active. This is one part of a sample in which actives are shown more often than they occur. Unmarked numbers belong to inactive results.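 The calls were made as follows: active = compounds whose normalised, plate-corrected inhibition of enzyme fluorescence in the single-dose primary screen is 50% or more; inactive = the rest.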

This assay deals with Fatty acid synthase (Homo sapiens) (UniProt P49327). As to the kind of experiment: inhibition of human FAS-TE enzyme activity – biochemical, fluorescence intensity, uHTS, primary screen (AID 602261).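 Also: 0% = DMSO with enzyme and 100% = substrate without enzyme.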 The note with it: recombinant FAS-TE, OMFH fluorogenic substrate, fluorescence endpoint; at 15 µM; hits give high values.
Fatty acid synthase (Homo sapiens), sequence (P49327 whole entry, looked up): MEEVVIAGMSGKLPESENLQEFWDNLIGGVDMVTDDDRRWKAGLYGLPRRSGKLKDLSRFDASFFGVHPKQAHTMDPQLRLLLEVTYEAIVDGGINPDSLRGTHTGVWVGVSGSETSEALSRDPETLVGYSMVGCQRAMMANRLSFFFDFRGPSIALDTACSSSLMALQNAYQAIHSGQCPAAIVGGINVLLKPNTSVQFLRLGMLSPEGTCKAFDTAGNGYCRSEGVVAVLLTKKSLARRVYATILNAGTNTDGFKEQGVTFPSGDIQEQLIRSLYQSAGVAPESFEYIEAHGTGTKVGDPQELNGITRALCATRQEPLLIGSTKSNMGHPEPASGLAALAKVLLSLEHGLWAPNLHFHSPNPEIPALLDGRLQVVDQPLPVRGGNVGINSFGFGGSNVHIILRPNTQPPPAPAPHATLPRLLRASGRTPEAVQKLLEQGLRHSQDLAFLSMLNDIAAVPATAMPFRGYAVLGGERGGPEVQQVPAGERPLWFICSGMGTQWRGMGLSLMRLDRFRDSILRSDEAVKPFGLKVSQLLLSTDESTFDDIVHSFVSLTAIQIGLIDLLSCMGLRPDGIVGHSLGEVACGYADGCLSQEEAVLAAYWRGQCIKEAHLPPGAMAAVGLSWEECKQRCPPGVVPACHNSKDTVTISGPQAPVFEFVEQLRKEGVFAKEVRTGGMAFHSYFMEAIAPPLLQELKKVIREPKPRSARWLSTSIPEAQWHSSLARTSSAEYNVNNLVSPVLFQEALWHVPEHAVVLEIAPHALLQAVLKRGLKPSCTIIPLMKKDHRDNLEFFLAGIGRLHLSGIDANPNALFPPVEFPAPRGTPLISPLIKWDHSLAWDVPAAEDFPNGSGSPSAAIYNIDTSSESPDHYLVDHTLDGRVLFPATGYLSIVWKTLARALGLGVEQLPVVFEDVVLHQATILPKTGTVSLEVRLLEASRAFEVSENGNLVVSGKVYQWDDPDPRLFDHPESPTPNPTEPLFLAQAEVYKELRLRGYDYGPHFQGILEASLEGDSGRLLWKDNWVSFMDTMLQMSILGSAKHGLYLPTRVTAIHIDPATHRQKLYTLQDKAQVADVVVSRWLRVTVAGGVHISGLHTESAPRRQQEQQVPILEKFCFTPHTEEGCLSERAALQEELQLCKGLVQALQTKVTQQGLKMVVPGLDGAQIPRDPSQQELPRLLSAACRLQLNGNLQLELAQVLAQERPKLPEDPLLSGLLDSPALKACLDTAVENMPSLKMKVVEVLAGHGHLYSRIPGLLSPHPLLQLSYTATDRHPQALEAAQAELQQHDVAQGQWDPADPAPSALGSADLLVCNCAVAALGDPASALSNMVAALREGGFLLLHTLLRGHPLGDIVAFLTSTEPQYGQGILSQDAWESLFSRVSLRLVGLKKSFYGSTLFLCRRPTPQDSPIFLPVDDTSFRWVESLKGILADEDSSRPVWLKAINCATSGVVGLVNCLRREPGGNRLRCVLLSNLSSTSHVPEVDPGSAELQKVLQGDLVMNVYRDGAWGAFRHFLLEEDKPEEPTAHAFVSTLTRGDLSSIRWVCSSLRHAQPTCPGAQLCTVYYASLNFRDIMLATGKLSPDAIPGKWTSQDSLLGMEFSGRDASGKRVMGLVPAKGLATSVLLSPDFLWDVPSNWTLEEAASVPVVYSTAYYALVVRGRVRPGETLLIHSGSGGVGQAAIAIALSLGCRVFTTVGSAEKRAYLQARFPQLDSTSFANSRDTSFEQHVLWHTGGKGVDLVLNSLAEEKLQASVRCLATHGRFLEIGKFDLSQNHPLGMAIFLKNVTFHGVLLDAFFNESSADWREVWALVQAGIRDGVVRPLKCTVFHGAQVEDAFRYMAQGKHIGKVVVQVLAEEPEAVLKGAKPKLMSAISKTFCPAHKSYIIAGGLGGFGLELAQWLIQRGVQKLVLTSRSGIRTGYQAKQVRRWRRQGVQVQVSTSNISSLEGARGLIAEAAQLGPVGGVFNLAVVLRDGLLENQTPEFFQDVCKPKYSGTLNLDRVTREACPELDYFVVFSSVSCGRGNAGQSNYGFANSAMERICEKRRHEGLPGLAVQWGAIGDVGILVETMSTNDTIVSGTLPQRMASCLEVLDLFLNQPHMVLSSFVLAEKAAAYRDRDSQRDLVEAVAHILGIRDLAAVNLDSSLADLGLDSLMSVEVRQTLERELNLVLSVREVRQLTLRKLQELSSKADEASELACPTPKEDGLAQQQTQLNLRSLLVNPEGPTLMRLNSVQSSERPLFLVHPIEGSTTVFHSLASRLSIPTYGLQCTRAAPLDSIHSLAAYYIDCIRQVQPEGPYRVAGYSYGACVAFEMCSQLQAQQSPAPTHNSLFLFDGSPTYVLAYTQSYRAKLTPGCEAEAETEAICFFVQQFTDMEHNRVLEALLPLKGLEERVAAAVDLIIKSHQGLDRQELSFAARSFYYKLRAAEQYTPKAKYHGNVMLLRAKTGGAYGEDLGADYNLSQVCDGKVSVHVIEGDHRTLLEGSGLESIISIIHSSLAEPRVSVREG
For the compound `CNC[C@@H]1Oc2c(NS(C)(=O)=O)cccc2C(=O)N([C@@H](C)CO)C[C@H]1C`, the inhibition is -11.2%.

For `COC(=O)[C@@H](NC(=O)NCc1cccc(OC)c1)C(C)C`, the inhibition is -7.7%.

For `O=C(NC1=NCCS1)c1ccc(Cl)s1`, the inhibition was -11.9%.

Turning to `Cc1ccc(NC(=O)N2CCC(O)(c3cccnc3)CC2)cc1`, the inhibition is -3.3%.

On to `O=C(Oc1cccc(N2C(=O)C3C4c5ccccc5C(c5ccccc54)C3C2=O)c1)c1ccco1` (configuration not stated), for which the inhibition is 64.1% (active).

Turning to `COc1cccc(NC(=S)N(Cc2ccc(C)cc2)Cc2ccccn2)c1`, the inhibition was 5.4%.

With `CCN(c1ccccc1)S(=O)(=O)c1ccc(C(=O)Nc2ccccc2OC)cc1`, the inhibition was 19.5%.

Take `COc1ccc(-c2cc(=O)oc3cc(OCC(=O)N(C)C4CCS(=O)(=O)C4)ccc23)cc1` (configuration not stated): the inhibition was -3.1%.

Regarding `O=c1oc(-c2ccco2)nc2sc3c(c12)CCCCC3`, the inhibition was 59.2% (active).

With `CC(/C=C/c1ccccc1)=N\NC(=O)C1CC1(C)c1ccccc1` (configuration not stated), the inhibition is 20%.

`CC1(C)O[C@@H]2[C@H](O1)[C@@H](COS(=O)(=O)O)O[C@H]2n1ccc(=O)[nH]c1=O`: the inhibition is -13.4%.

For the compound `COc1ccc(CCCNC(=O)C2Cc3c(-c4cccc(C(N)=O)c4)ccnc3O2)cc1` (configuration not stated), the inhibition is 1.7%.

With `Cc1cccc(C(=O)OCC(=O)NC(C)C2CC3CCC2C3)c1O` (configuration not stated), the inhibition was 20.1%.

Consider `COc1ccc(-c2nc3cnccn3c2NC(C)(C)CC(C)(C)C)cc1O`, for which the inhibition is 55% (active).

`O=C(Cc1ccccc1)NNS(=O)(=O)c1ccc([N+](=O)[O-])cc1`: the inhibition was 11.1%.

Regarding `CCOc1ccccc1NC(=O)C12CC3CC(C1)CC(c1ccc(C)cc1)(C3)C2`, the inhibition was 33.7%.

Take `CCNc1c(NS(=O)(=O)c2ccc(C3CCCCC3)cc2)c(=O)oc2ccccc12`: the inhibition is 5.3%.

For the compound `O=[N+]([O-])c1ccc(CN2CC(N3CCC(c4ccccc4)CC3)CS2(=O)=O)cc1` (configuration not stated), the inhibition is 69.8% (active).

Take `CCc1ccc(NC(=O)N2CCc3ccccc3C2)cc1`: the inhibition is 4.2%.

`COc1ccc(CNC(=O)CN2CCC(n3nnc4cc(F)ccc43)CC2)cc1`: the inhibition was 1.6%.

For `CCOc1c(N2CCCCC2)c(=O)c1=O`, the inhibition is -8%.

With `CCOC(=O)C1=C(N)N(c2ccc(C)cc2)C2=C(C(=O)CCC2)C1c1cccs1` (configuration not stated), the inhibition is 20.7%.

Regarding `CCOCCCN(C)C1CCN(C(=O)c2oc3ccccc3c2NC(=O)COc2cccc(C)c2)CC1`, the inhibition is 1.2%.

`CCN(CC)C(CNC(=O)CSc1nnnn1-c1cccc(F)c1)c1ccco1` (configuration not stated): the inhibition was -1.2%.

In the case of `Cc1ccc(S(=O)(=O)/N=C(/Nc2ccccn2)c2ccc(Cl)cc2)cc1`, the inhibition is 2.1%.

As to `Cc1cc(C)n2nc(CNS(=O)(=O)c3c(F)c(F)c(F)c(F)c3F)nc2n1`, the inhibition is 12.1%.

Regarding `Cc1cccc(Nc2nc3c(S(=O)(=O)c4ccccc4)nnn3c3ccccc23)c1C`, the inhibition is -3.1%.

As for `Cc1cccc(OCC(=O)OCC(=O)Nc2ccc(Cl)cn2)c1`, the inhibition was -6.1%.

In the case of `O=C(CCNS(=O)(=O)c1cccs1)N1CCN(c2ccc(F)cc2)CC1`, the inhibition was -4.4%.

As to `CC(=O)c1nn(-c2cccc(Br)c2)cc1C(=O)c1cccc2ccccc12`, the inhibition is 27.7%.

On to `Cc1ccc(S(=O)(=O)N2CC(C)N(S(C)(=O)=O)C2)cc1` (configuration not stated), for which the inhibition is -3.6%.

As to `O=C(Nc1cccc(-n2cnnn2)c1)c1cccnc1`, the inhibition was -7.9%.

In the case of `CC1(C)OC(=O)N2CCc3ccccc3C21C` (configuration not stated), the inhibition is -4.7%.

Turning to `Cc1ccccc1CN(c1ccc(C(=O)NCC2CCCO2)cc1)S(C)(=O)=O` (configuration not stated), the inhibition is -11.4%.

`CCCn1c(SCC(=O)Nc2ccc(C)c(S(=O)(=O)N3CCOCC3)c2)n[nH]c1=O`: the inhibition was -3.3%.

Take `O=C(Cc1ccc(S(=O)(=O)N2CCOCC2)s1)NCCOc1ccccc1F`: the inhibition is -0.5%.

As to `C[C@@]12C(=O)N(c3cccc(Br)c3)C(=O)N1[C@H](c1ccc(Cl)cc1)[C@@H]1C(=O)N(C3CCCCC3)C(=O)[C@@H]12`, the inhibition was 93.7% (active).

Take `O=C(COc1ccccc1F)NNC(=O)c1ccc(N2CCCCC2)c([N+](=O)[O-])c1`: the inhibition was 4.2%.

For the compound `Cc1cccc(N=C2NC(=O)/C(=C/c3cn(C)c4ccccc34)S2)c1`, the inhibition was 52.4% (active).

`CCOc1ccc(Nc2nc(Cl)nc(N3CCN(c4ccc(OC)cc4)CC3)n2)cc1`: the inhibition is 57.9% (active).

Regarding `Cc1ccc(C)c(Cn2cnc3c(oc4ccccc43)c2=O)c1`, the inhibition is 16.6%.

Turning to `O=C(c1cccc(F)c1)N1CCN(c2ccc([N+](=O)[O-])c(N3CCCCC3)c2)CC1`, the inhibition was 17.3%.

`O=C(NCc1ccco1)/C(=C\c1cccc([N+](=O)[O-])c1)NC(=O)c1ccco1`: the inhibition is 51.4% (active).

On to `Cc1cccc(N2CCN(C(=O)c3cc4c(=O)[nH]c5ccccc5c4n3C)CC2)c1C`, for which the inhibition was 5%.

For the compound `Cc1ccc(C)c(NC(=O)CSc2nc3c(oc4ccccc43)c(=O)n2-c2ccccc2)c1`, the inhibition is 62.3% (active).

Take `CCN1C(=O)[C@H]2[C@@H](c3ccc(C)cc3)N3C(=O)N(c4cccc(Br)c4)C(=O)[C@@]3(CC)[C@H]2C1=O`: the inhibition was -1.3%.

On to `COc1ccc(NC(=O)CCn2ccnc2)c(OC)c1`, for which the inhibition was -2.6%.

`O=C(N/N=C/c1cc([N+](=O)[O-])ccc1O)/C(=C\c1cccs1)NC(=O)c1ccccc1`: the inhibition was 56.5% (active).

For the compound `CC(=O)c1cnc(-c2ccccc2)s1`, the inhibition is -1.4%.

Take `O=C(NCc1ccco1)c1ccc([N+](=O)[O-])cc1Cl`: the inhibition is 5.6%.

In the case of `Cc1cccc(N2C(=O)N3[C@H](c4ccc(F)cc4)[C@@H]4C(=O)N(C5CCCCC5)C(=O)[C@@H]4[C@]3(Cc3ccccc3)C2=O)c1`, the inhibition was 90.1% (active).

For the compound `Cc1cc(C(=O)COc2ccccc2[N+](=O)[O-])c(C)n1-c1cccc(S(=O)(=O)N2CCOCC2)c1`, the inhibition is 58.7% (active).

With `Cc1cccc(CN2CCC(CNC(=O)Nc3ccc(F)c(Cl)c3)CC2)c1`, the inhibition was 2.9%.

`CC1=CC(=C(C#N)c2nc3ccccc3s2)C=C(C)N1c1ccc(F)cc1F`: the inhibition is 59.2% (active).

As for `COc1ccc(NC(=O)C2Cc3c(-c4ccc5c(c4)OCO5)ccnc3O2)cn1` (configuration not stated), the inhibition is 1.3%.

Turning to `COC(=O)c1cc(Oc2ccc(S(=O)(=O)N3CCOCC3)cc2[N+](=O)[O-])cc(C(=O)OC)c1`, the inhibition was 38.3%.

With `O=C1NC(Cc2ccccc2)c2nc3ccc(Br)cc3c(=O)n2-c2cc3ccccc3cc21` (configuration not stated), the inhibition was 84.7% (active).

On to `COc1ccc(NS(=O)(=O)c2cc(NC(=O)C3CCCCC3)ccc2N2CCOCC2)cc1`, for which the inhibition was 10.3%.

Turning to `COc1cc(S(=O)(=O)N2CCOCC2)ccc1NC(=O)COc1ccc(N(C)S(=O)(=O)c2ccc(C)cc2)cc1`, the inhibition was 76.5% (active).

Turning to `COC(=O)c1c(NC(=O)CN2CCN(S(=O)(=O)c3ccccc3[N+](=O)[O-])CC2)sc2c1CCC(C)C2` (configuration not stated), the inhibition is 38.1%.

For `Cc1ccc(C)c(S(=O)(=O)Nc2cccc(-n3cnnn3)c2)c1`, the inhibition was 4.5%.

Consider `O=C(CN1CCC(NC(=O)Nc2ccccc2)CC1)Nc1cccc([N+](=O)[O-])c1`, for which the inhibition is 1.8%.

Take `Cc1ccc(Nc2cc(C)nc3c(C)ccc([N+](=O)[O-])c23)cc1`: the inhibition is 25%.

As to `CCN1C(=O)[C@H]2[C@@H](c3ccc(SC4CCCCC4)c(OC)c3)N[C@@](Cc3ccccc3)(C(=O)OC)[C@H]2C1=O`, the inhibition was 63.1% (active).

For `Cc1ccc(N2C(=O)N3[C@@H]4c5ccccc5OC[C@@H]4[C@@H](c4ccccc4)[C@@]3(C)C2=O)cc1`, the inhibition was 48.3%.

As to `O=C(Nc1ccc(S(=O)(=O)N2CCOCC2)cc1)C1CCN(S(=O)(=O)c2ccc(Cl)cc2)CC1`, the inhibition was 28.3%.

Turning to `O=C(c1cccc(Cl)c1)N1CCN(Cc2ccccc2)CC1`, the inhibition was -4.7%.

Turning to `CC1(C(=O)NS(=O)(=O)c2ccc(C#N)cc2)CCN1C(=O)CC1CCCC1` (configuration not stated), the inhibition was 4.2%.

As to `CCOC(=O)c1cnn2c(SC)ncnc12`, the inhibition was -6.9%.

With `O=C(O)CCS(=O)(=O)c1ccc(-c2ccccc2)cc1`, the inhibition was -1.5%.

On to `COc1ccc(NC(=O)CN2C(=O)CSc3ccc(S(=O)(=O)N4CCC(C)CC4)cc32)cc1`, for which the inhibition was 42.2%.

For the compound `C[C@H]1CN([C@@H](C)CO)C(=O)CCCn2nncc2CO[C@@H]1CN(C)Cc1ccc(Oc2ccccc2)cc1`, the inhibition is -4.9%.

Consider `CN1C(C(=O)NCc2ccco2)CC2Cn3c(nc4ccccc43)C21` (configuration not stated), for which the inhibition was -11.9%.

For the compound `Oc1ccccc1C1=NN(c2ccccc2)C(c2ccccc2)C1` (configuration not stated), the inhibition was 25.2%.

`CCc1nnc(NS(=O)(=O)c2ccc(NC(=O)c3cccc(OC(F)(F)C(F)F)c3)cc2)s1`: the inhibition is 15.6%.

Take `O=c1c2ccccc2cnn1Cc1n[nH]c(=S)n1-c1ccccc1F`: the inhibition is -4.3%.

In the case of `CSCCC(NC(=O)COc1ccccc1)C(=O)OCc1ccc(Cl)cc1` (configuration not stated), the inhibition was 24.4%.

For `Cc1ccc2oc(=O)c3cnn(CC(=O)N4CCCCCC4)c3c2c1`, the inhibition is 0.5%.

On to `Cc1ccc(C2SCC(=O)N2c2ccccc2)cc1` (configuration not stated), for which the inhibition is -5.6%.

Turning to `CC(=O)c1ccc(S(=O)(=O)N2CCN(c3nc4c(C)c(C)ccc4cc3C#N)CC2)cc1`, the inhibition is 61.5% (active).

`COc1ccc(C2CC(c3ccccc3)=NN2C(=O)c2ccc(Cl)c([N+](=O)[O-])c2)cc1` (configuration not stated): the inhibition was 65.8% (active).

In the case of `COc1ccc(/C=C(/NC(=O)c2ccco2)C(=O)Nc2ccc(C(C)=O)cc2)cc1`, the inhibition is -1.1%.

The inhibition is the change of the read-out against control, counted positive when it falls.
